Screening data deposited in PubChem BioAssay by National Center for Advancing Translational Sciences (NCATS).
A selection: hits, their analogues and other compounds. The true share with any hit is near 9.4%.
SMN2 splice enh = enhancers of SMN2 splice variant expression; 210,000 compounds, 2.8% hits; HEK293 SMN2-luciferase splicing reporter, luminescence, 30-36 h; Potency, µM (series often up to 46.1 µM), without a hit: at the highest dose activity change, positive = activation, hits mostly activators; note: % of control where 0% means no effect; nearly all actives have a fitted effect of over 55% in size
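HEK293 cells carry an SMN2 […]–luciferase reporter in which exon 7 inclusion puts luciferase in frame. Cells were plated 10-12 h before compound addition, then incubated 30-36 h at 37C. ONE-Glo luminescence was read; sodium butyrate at 4.5 mM final served as control.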
ELG1 genotox = induces genotoxicity in HEK293T cells with luciferase-tagged ELG1. HEK293T ELG1-luciferase reporter, luminescence, 16 h. Potency, µM (doses to about 46 µM), inactives show at the highest dose activity change, positive = activation, actives largely listed as activators. 330,000 compounds, 1.3% hits; note: % of control where 0% means no effect; nearly all actives have a fitted effect of over 60% in size
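After overnight (16 hr) compound treatment at 37 °C, ELG1-luciferase HEK293T cells were lysed with ONE-Glo; luminescence quantified 30 min later at room temperature.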
NPC1 promoter act = activators of NPC1 promoter; Huh7 NPC1 promoter luciferase reporter, 24 h; Potency, µM (top dose mostly 9.22 µM), for inactives: top-dose activation, actives largely listed as activators; 320,000 compounds, 2.4% hits; note: % of control where 0% means no effect; nearly all actives have a fitted effect of over 60% in size
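Stable NPC1-promoter luciferase Huh7 line; cpd (DMSO) 24 h, 37 °C, 5% CO2; Amplite luciferase reagent 10 min RT; luminescence readout. qHTS format.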
FLuc counter = counter-screen for miR-21 project: firefly luciferase inhibitors or activators | P08659 | purified FLuc, Km substrates, luminescence inhibition | Potency, µM (highest dose often 57.5 µM), inactives show top-dose activity change, negative = inhibition, most hits filed as inhibitors | 360,000 compounds, 6.9% hits;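 note: plate controls were vehicle for no effect and reference inhibitor for full effect; nearly all actives have a fitted effect of over 55% in size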
Target sequence (P08659 whole entry, looked up): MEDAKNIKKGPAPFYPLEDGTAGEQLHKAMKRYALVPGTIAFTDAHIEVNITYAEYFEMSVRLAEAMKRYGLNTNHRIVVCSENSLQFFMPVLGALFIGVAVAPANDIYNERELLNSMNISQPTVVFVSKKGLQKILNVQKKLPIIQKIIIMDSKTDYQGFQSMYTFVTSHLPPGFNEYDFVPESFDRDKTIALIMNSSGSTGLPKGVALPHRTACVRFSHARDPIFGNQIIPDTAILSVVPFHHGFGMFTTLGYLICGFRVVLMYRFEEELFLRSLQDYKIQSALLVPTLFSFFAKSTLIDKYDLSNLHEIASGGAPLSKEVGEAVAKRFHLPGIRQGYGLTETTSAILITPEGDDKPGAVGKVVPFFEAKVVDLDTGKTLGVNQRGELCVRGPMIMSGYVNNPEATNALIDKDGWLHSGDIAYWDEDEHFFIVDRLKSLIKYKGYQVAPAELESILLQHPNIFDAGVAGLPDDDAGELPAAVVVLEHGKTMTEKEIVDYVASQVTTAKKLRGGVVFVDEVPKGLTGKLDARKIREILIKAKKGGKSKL
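Purified P. pyralis luciferase (10nM final) with 10uM D-luciferin and 10uM ATP (Km levels) in 50mM Tris acetate pH 7.5, 10mM Mg acetate, 0.01% Tween-20, 0.05% BSA; qHTS 6-point titration, ~60 µM downward; luminescence read.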
ELG1 DNA repair = ELG1-dependent DNA repair inhibition | HEK293T ELG1-luciferase reporter, luminescence, 16 h; DNA damage induced by 5-fluorouridine | Potency, µM (highest dose often 46.1 µM), for inactives: at the highest dose activity change, negative = inhibition, usual class: inhibitors | 330,000 compounds, 2.3% hits | AID 504467; note: % is set by controls: 0 for no effect and ±100 for the full control effect; nearly all actives have a fitted effect of over 55% in size
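DMSO vehicle served as the neutral condition. Each well held 2,000 cells given 5-fluorouridine plus compound; after 16 hr at 37 °C/5% CO2, ONE-Glo was added and luciferase measured 30 min later.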
Rab9 prom act = activates the Rab9 promoter; Huh7 Rab9 promoter-luciferase reporter, luminescence, 24 h; Potency, µM (top dose mostly 9.22 µM), for the others: top-dose activation, negative = inhibition, actives largely listed as activators; 320,000 compounds, 2.8% hits; AID 485297; note: % of control where 0% means no effect; nearly all actives have a fitted effect of over 60% in size
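Luminescence read-out: Huh7 cells stably expressing Rab9-luciferase, treated 24 h with compound at 37 °C, then lysed with luciferase reagent for 10 min at ambient before reading.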
* hit, by the source's call; ? = inconclusive; · = not tested or not shown; ! = a repeat was not active; [ ] = dose if it differs, or a comment. Calls come from the whole dose curve; as a rule, active = well fitted curve in the direction sought with a large enough effect; inconclusive = small, poorly fitted or top-dose-only effect, or another doubt; inactive = no such curve, though single readings can be large; an effect the other way counts as inactive or inconclusive. Potency is the fitted concentration of half-maximal effect.

SMILES	SMN2 splice enh	ELG1 genotox	NPC1 promoter act	FLuc counter	ELG1 DNA repair	Rab9 prom act
COc1ccc(OC)c(CNC(=O)c2cc3cc4ccc(OC)cc4nc3o2)c1	-13.1%	·	·	7.0%	·	·
CN(Cc1ccccc1)c1ncnc2c1nnn2C	·	·	·	-6.9%	·	·
COC(=O)c1c(C)c2c(C)cc3ccccn3c-2c1C(=O)OC	8.7%	-14.6%	0.8%	0.2%	-12.4%	-2.0%
CCSc1nnc(NC(=O)c2cccnc2)s1	?	?	?	?	?	28.7%
COCCCNc1nc2c(c(=O)n(Cc3ccccc3)c(=O)n2C)n1C	-4.4%	·	·	1.3%	·	·
CCS(=O)(=O)Nc1cccc(C2=NN(C(=O)c3ccco3)C(c3ccco3)C2)c1 (centres undefined)	·	-2.2%	-25.8%	-5.5%	-13.5%	-6.7%
Cc1ccc(Nc2nc(N)nc(CN3CCN(c4ccccc4)CC3)n2)cc1Cl	13.5%	-16.0%	-3.1%	0.0%	?	-12.1%
c1ccc(-c2csc(NC3=NCCCCC3)n2)cc1	11.2µM*	?	17.6%	19µM*	?	?
Cc1ccc(OCC(=O)NC2=NCCS2)cc1	-17.3%	3.9%	24.3%	10.7µM*	28.9%	20.1%
O=C1C2C3C=CC(C3)C2C(=O)N1/N=C/c1cc(Br)cc([N+](=O)[O-])c1O (centres undefined)	-15.7%	10.8%	-4.1%	19µM*	-2.1%	-4.9%
Cc1ccc(NC(=O)NCc2nc3ccccc3n2C)cc1	·	-2.8%	-6.8%	-1.7%	?	0.8%
Cc1sc(N/N=C/c2ccco2)nc1-c1ccccc1	-30.1%	?	15.9%	9.53µM*	?	29.8%
CCOC(=O)Nc1ccc2c(COC(=O)CNS(=O)(=O)c3cccc(Br)c3)cc(=O)oc2c1	9.8%	?	-4.7%	-1.5%	?	-1.0%
CCOC(=O)/C(N=Nc1ccc2c(c1)OCO2)=C(\C)O	11.2µM*	?	3.98µM*	13.5µM*	?	2.51µM*
Cc1ccc(S(=O)(=O)Nc2ccc3nc(-c4cccn4C)[nH]c3c2)cc1	8.91µM*	0.2%	6.5%	-15.9%	11.2%	-0.5%
C[C@H](CO)N1C[C@H](C)[C@@H](CN(C)S(=O)(=O)c2ccc(F)cc2)Oc2ccc(NC(=O)Nc3ccccc3)cc2C1=O	·	-6.4%	·	·	23.1µM*	·
COc1ccccc1OCc1cc(C(=O)N2CC3C[C@@H]4CC2C[C@H](C3)C4)no1	·	?	4.47µM*	16.9µM*	?	3.55µM*
COC(=O)c1cc2c(ccn2-c2ccc(F)cc2)n1CC(=O)N1CCN(C(=O)c2ccco2)CC1	13.9%	-0.2%	-2.2%	2.3%	16.4µM*	-0.4%
CC(=O)c1cc2c(cc1NS(=O)(=O)c1cccc(C(=O)O)c1)OCO2	·	2.5%	1.2%	1.7%	11.7%	-1.7%
Oc1c(Cl)cc(Cl)cc1C=Nc1cc(C(F)(F)F)ccc1N1CCc2ccccc2C1	·	?	?	1.9µM*	?	?
CC(=O)c1c(C)[nH]c(C(=O)COC(=O)CCSc2ccccc2)c1C	-12.9%	0.4%	-0.7%	3.7%	-9.4%	-0.6%
O=C1c2ccccc2C(=O)N1CCOc1cccc(Br)c1	·	?	28.1%	10.7µM*	?	?
COCC(=O)Nc1c(C(=O)Nc2ccc3c(c2)OCO3)oc2ccccc12	·	?	3.55µM*	-5.8%	?	3.16µM*
COc1ccc(N2CCN(C(=O)CCc3c(C)nc4c(-c5ccccc5)c(C)nn4c3C)CC2)cc1	-4.4%	·	·	-3.1%	·	·
O=C(Nc1nc2ccccc2[nH]1)c1ccc(Cl)cc1	·	?	0.316µM*	0.426µM*	?	0.316µM*
SMILES	SMN2 splice enh	ELG1 genotox	NPC1 promoter act	FLuc counter	ELG1 DNA repair	Rab9 prom act
Cn1cccc1-c1nc2ccc(NC(=O)c3ccccc3)cc2[nH]1	27.9%	?	16.2%	15.1µM*	?	27.9%
COc1cccc2c1cc1c(=O)n(CC(=O)NCc3ccco3)nc(C)n12	-3.3%	·	·	-4.7%	·	·
Cc1cc(/C=N/Nc2ncnc(N)c2[N+](=O)[O-])c(C)n1-c1ccccc1	·	?	?	0.0757µM*	?	-18.1%
CCCCNC(=O)/C=C1\Sc2ccccc2NC1=O	-8.4%[1.84 µM]	5.8%	-0.9%	?	?	-0.9%
O=C(CNC(=O)Cc1ccccc1)N=Nc1c(O)[nH]c2ccccc12	·	-4.6%	-0.3%	3.4%	3.2%	14.8%
CC(=O)Nc1ccc2[nH]c(C)cc(=O)c2c1	1.6%	-0.7%	-2.9%	4.1%	17.0%	-2.8%
CC1Cc2cc(S(=O)(=O)NCc3ccc(N(C)C)cc3)ccc2N1C(=O)C1CCC1 (centres undefined)	·	·	·	-12.1%	·	·
Cc1ccc(-c2nnc3ccccc3c2C(=O)Nc2cccc(C(F)(F)F)c2)cc1	·	·	·	-7.9%	·	·
O=[N+]([O-])c1cc(-c2nc(-c3ccco3)no2)ccc1NCc1ccccc1	·	·	·	15.1µM*	·	·
CC(C)(C)OC=O	-2.7%	·	·	·	·	·
COc1ccc(-c2nc3sc(CCNC(=O)c4ccc(C(C)(C)C)cc4)c(C)n3n2)cc1	·	·	·	4.78µM*	·	·
Cc1ccc(C(=O)Nc2nc(=O)n(C(=O)CC(C)C)s2)cc1	9.3%	-0.5%	-1.5%	?	0.5%	2.4%
CCc1ccccc1NC(=O)CSc1nc2c(oc3ccccc32)c(=O)n1-c1ccccc1	4.4%	·	·	-0.3%	·	·
CCOc1ccccc1NC(=O)Nc1ccc2c(c1)OCO2	·	11.2%	26.3%	21.3µM*	?	?
COc1ccccc1CNC(=O)c1ccc(-c2nc(CS(=O)c3ccc(C)cc3)c(C)o2)cc1 (centres undefined)	·	·	·	-17.4%	·	·
